Measurements taken from PubChem BioAssay (Tox21).
Records with an inconclusive call do not appear. The source made the active and inactive calls. Unless noted, calls follow the shape of the dose curve; as a rule, active = well fitted curve in the direction sought with a large enough effect in the repeat runs; inconclusive = weak or mixed curves; inactive = no such curve, though single readings can be large; an effect the other way counts as inactive or inconclusive.

What was measured:
[1] = molecular target: Retinoic acid receptor RXR-alpha (Homo sapiens) (UniProt P19793); test: qHTS assay to identify small molecule agonists of the RXR signaling pathway (AID 1159527; calls by dose curve; also: nearly all actives have a fitted effect of over 35% in size; also: potency is read from the fitted curve at half-maximal effect)
Sequence of Retinoic acid receptor RXR-alpha (Homo sapiens) (P19793 whole entry, looked up): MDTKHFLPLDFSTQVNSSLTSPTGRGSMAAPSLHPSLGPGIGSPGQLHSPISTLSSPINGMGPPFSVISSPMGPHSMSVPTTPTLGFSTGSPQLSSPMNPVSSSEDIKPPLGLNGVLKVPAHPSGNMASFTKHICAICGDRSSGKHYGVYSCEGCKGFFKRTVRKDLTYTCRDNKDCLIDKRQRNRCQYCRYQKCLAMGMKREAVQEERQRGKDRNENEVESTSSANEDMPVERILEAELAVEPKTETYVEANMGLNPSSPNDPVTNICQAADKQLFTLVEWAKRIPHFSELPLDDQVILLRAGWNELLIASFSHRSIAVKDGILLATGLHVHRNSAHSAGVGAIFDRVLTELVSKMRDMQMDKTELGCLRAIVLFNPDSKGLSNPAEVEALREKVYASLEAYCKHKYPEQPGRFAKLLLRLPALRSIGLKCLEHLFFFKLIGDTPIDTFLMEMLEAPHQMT
Summary of the method: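 GeneBLAzer RXR-alpha-UAS-bla HEK 293T cells in medium with 2% charcoal-stripped FBS, pre-incubated 5 hr at 37 C, then exposed to compounds 16 hr. Beta-lactamase reporter read by FRET substrate, 2 hr room temperature, 460/530 nm emission.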

[2] = qHTS assay to identify small molecule agonists of the RXR signaling pathway - cell viability counter screen (AID 1159529); also: series mostly up to about 77 µM; nearly all actives have a fitted effect of over 50% in size
Summary of the method: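 RXR-alpha-UAS-bla HEK 293T cells in medium with 2% charcoal-stripped FBS were preincubated 5 hr, then exposed to compounds for 16 hr at 37 C. Viability was read as CellTiter-Glo luminescence after 30 min at room temperature.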

[3] = qHTS assay to identify small molecule antagonists of the retinoid acid receptor (RAR) signaling pathway - cell viability counter screen (AID 1159551); also: nearly all actives have a fitted effect of over 35% in size
Summary of the method: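 Cells (C3RL4) are plated, incubated overnight, dosed with compound in DMSO, then given retinol at 1 uM final. After 6 h at 37 C, CellTiter-Glo is added and luminescence read following 30 min at room temperature.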

[4] = qHTS assay to identify small molecule antagonists of the estrogen related receptor (ERR) signaling pathway from Tox21 library - cell viability counter screen (AID 1224834); also: nearly all actives have a fitted effect of over 30% in size; also: potency is read from the fitted curve at half-maximal effect
Summary of the method: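 ERR cells, 2,000/well; 6 h settle at 37 C/5% CO2; pin-tool compound transfer in DMSO; 17.5 h at 37 C; CellTiter-Fluor, 30 min; fluorescence intensity.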

[5] = molecular target: Luciferin 4-monooxygenase (Photinus pyralis) (UniProt P08659); test: qHTS assay to identify small molecule inhibitors of firefly luciferase (AID 1224835); also: series mostly up to about 120 µM; nearly all actives have a fitted effect of over 25% in size
Sequence of Luciferin 4-monooxygenase (Photinus pyralis) (P08659 whole entry, looked up): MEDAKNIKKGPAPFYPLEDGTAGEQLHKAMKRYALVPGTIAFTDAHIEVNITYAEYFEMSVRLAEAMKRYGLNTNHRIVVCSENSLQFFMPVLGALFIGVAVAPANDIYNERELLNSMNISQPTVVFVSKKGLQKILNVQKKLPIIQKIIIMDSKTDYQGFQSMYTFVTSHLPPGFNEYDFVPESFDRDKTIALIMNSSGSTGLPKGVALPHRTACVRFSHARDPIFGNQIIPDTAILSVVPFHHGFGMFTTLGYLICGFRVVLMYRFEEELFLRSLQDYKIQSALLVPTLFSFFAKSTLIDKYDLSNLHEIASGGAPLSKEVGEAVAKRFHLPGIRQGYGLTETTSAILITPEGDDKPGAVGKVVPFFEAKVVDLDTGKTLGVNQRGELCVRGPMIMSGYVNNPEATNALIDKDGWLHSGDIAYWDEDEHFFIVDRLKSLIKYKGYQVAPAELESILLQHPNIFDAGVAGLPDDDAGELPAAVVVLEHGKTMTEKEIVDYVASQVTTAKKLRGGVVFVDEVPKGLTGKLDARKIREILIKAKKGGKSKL
Summary of the method: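 Biochemical qHTS: compounds run as interplate titrations against purified firefly enzyme, with D-luciferin and ATP each at its KM concentration. Light output recorded by CCD imaging.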

[6] = qHTS assay to identify small molecule agonists of the constitutive androstane receptor (CAR) signaling pathway - cell viability counter screen (AID 1224836); also: series mostly up to about 92 µM; nearly all actives have a fitted effect of over 45% in size
Summary of the method: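 HepG2 cells stably carrying hCAR and a CYP2B6-2.2kb reporter were plated 4 h, then given compounds at 15 concentrations plus PK11195 (final 0.75 uM). After 23 h at 37 C, viability was read by CellTiter-Fluor fluorescence.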

[7] = qHTS assay to identify small molecule antagonists of the constitutive androstane receptor (CAR) signaling pathway - cell viability counter screen (AID 1224837); also: series mostly up to about 92 µM; nearly all actives have a fitted effect of over 45% in size
Summary of the method: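 Viability was measured with CellTiter-Fluor in a HepG2 line carrying stably transfected hCAR and a CYP2B6-2.2kb construct. Cells were exposed for 23 hr at 37 C to 15 compound concentrations with 50 nM CITCO as agonist.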

[8] = molecular target: Nuclear receptor subfamily 1 group I member 3 (Homo sapiens) (UniProt Q14994); test: qHTS assay to identify small molecule antagonists of the constitutive androstane receptor (CAR) signaling pathway (AID 1224838); also: nearly all actives have a fitted effect of over 40% in size
Sequence of Nuclear receptor subfamily 1 group I member 3 (Homo sapiens) (Q14994 whole entry, looked up): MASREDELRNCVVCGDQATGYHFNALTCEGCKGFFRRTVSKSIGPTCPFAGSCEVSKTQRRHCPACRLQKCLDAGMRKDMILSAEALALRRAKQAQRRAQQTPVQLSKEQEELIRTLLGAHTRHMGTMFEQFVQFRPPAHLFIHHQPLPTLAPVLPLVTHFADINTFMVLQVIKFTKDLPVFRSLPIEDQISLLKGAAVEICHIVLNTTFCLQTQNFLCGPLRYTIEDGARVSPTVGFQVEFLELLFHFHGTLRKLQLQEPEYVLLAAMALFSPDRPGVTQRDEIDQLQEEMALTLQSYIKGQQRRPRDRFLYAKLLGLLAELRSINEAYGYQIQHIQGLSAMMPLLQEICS
Summary of the method: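 Antagonist mode used CITCO at a final 50 nM to activate CAR in human hepatoma HepG2 cells carrying stable hCAR and a 2.2 kb CYP2B6 promoter-luciferase construct. Compounds were tested at 15 concentrations over 24 h, with luminescence as the end point.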

[9] = molecular target: Nuclear receptor subfamily 1 group I member 3 (Homo sapiens) (UniProt Q14994); test: qHTS assay to identify small molecule agonists of the constitutive androstane receptor (CAR) signaling pathway (AID 1224839); also: series mostly up to about 92 µM; nearly all actives have a fitted effect of over 15% in size
Summary of the method: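 HepG2 cells stably expressing hCAR and a CYP2B6-2.2kb luciferase reporter were treated with compounds at 15 concentrations plus 0.75 uM PK11195 (final) for 24 h at 37 C; luminescence was read after ONE-Glo addition.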

[10] = qHTS assay to identify small molecule antagonists of the estrogen related receptor signaling pathway with the pleiotropic PPARgamma coactivator (PGC) from Tox21 10K library (AID 1224841; call rule not given here; also: actives are mostly falling curves and most rising ones were filed inactive; nearly all actives have a fitted effect of over 50% in size; also: potency is read from the fitted curve at half-maximal effect; as to activity, negative = inhibition: series mostly up to about 92 µM)
Summary of the method: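 Steps: plate 2,000 PGC/ERR cells per well; incubate 6 h at 37 C with 5% CO2; transfer compounds from DMSO stocks by pin tool; incubate 18 h at 37 C; add One-Glo; measure luminescence 30 min later.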

[11] = qHTS assay to identify small molecule agonists of the estrogen related receptor signaling pathway with the pleiotropic PPARgamma coactivator (PGC) from Tox21 10K library (AID 1224842); also: nearly all actives have a fitted effect of over 15% in size
Summary of the method: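 PGC/ERR reporter cell line, 2,000 cells per well, incubated 6 h at 37 C before 23 nL compound in DMSO was added. After 18 h at 37 C, One-Glo luminescence read following 30 min at room temperature.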

[12] = molecular target: Thyrotropin receptor (Homo sapiens) (UniProt P16473); test: qHTS assay to identify small molecule agonists of the thyroid stimulating hormone receptor (TSHR) signaling pathway (AID 1224843; calls by dose curve; also: nearly all actives have a fitted effect of over 45% in size)
Sequence of Thyrotropin receptor (Homo sapiens) (P16473 whole entry, looked up): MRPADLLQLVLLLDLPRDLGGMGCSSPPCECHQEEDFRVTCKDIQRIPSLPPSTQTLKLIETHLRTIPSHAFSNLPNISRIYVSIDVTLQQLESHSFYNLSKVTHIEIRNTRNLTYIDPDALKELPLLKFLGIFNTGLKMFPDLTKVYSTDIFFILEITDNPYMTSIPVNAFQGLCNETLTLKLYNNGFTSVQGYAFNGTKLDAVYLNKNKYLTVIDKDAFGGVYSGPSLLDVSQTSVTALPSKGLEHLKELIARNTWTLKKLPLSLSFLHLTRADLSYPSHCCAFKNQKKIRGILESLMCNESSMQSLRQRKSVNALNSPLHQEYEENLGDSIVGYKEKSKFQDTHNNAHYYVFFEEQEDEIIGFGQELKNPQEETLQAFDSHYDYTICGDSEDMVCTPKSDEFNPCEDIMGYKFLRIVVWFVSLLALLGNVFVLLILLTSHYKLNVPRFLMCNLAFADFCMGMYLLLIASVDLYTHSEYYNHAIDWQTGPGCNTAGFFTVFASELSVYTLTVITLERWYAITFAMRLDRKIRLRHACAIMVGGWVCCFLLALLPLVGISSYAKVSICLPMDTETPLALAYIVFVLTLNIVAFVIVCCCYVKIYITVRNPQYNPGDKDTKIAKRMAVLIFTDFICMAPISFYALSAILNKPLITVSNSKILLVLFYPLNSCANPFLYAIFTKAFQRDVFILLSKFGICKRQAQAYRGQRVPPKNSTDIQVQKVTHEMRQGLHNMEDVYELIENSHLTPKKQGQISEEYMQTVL
Summary of the method: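 HEK293/TSHR, 800 cells/well; cpd 30 min RT; add cAMP-d2 + anti-cAMP-cryptate, 1 h RT; fluorescence read on plate reader. 15-pt titration, n=3.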

[13] = qHTS assay to identify small molecule antagonists of the estrogen related receptor signaling pathway with the pleiotropic PPARgamma coactivator (PGC) from Tox21 10K library - cell viability counter screen (AID 1224840; active = well fitted cell-killing curve with a large enough effect in the repeat runs, not every such curve was filed as active; also: nearly all actives have a fitted effect of over 40% in size)
Summary of the method: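 Multiplexed viability counter screen in the PGC/ERR cell line: cells treated with DMSO-dissolved compounds for 17.5 hours at 37 C, then viability measured as CellTiter-Fluor fluorescence.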

[14] = qHTS assay to identify small molecule antagonists of the estrogen related receptor (ERR) signaling pathway - cell viability counter screen (AID 1224818); also: series mostly up to about 46 µM
Summary of the method: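 ERR cells, 2,000/well; 6 h settle at 37 C/5% CO2; compound pin transfer (DMSO); 17.5 h at 37 C; CellTiter-Fluor, 30 min, fluorescence read.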

[15] = qHTS assay to identify small molecule antagonists of the estrogen related receptor signaling pathway with the pleiotropic PPARgamma coactivator (PGC) cell viability counter screen (AID 1224822;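 also: series mostly up to about 46 µM; viability read after 17.5 h compound exposure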)
Summary of the method: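 Multiplexed viability counter screen run in PGC/ERR cells treated with compounds for 17.5 h at 37 C; live-cell protease signal measured by CellTiter-Fluor fluorescence.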

[16] = qHTS assay to identify small molecule agonists of the retinoic acid receptor (RAR) signaling pathway (AID 1159553)
Summary of the method: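 Seed C3RL4 reporter cells at 1,000 per well and incubate overnight at 37 C. Add compounds in DMSO, incubate 6 hr. Add luciferase reagent, wait 30 min at room temperature, read luminescence.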

[17] = qHTS assay to identify small molecule antagonists of the retinoic acid receptor (RAR) signaling pathway (AID 1159552; also: nearly all actives have a fitted effect of over 50% in size)
Summary of the method: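 RARE-luc C3RL4 cells; cpds + 1 uM (final) retinol, 6 hr, 37 C/5% CO2; luciferase reagent, 30 min RT, luminescence readout. Inhibitors of retinol-driven signal scored.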
% is scaled to controls: 0 for no effect and ±100 for the full control effect.

O=NN1CCN(N=O)CC1
inactive: Potency [1] | Potency [2] | Potency [3] | Potency [4] | Potency [5] | Potency [6] | Potency [7] | Potency [8] | Potency [9] | Potency [10] | outcome [11] | Potency [12]

Cc1cccc(C#N)c1
inactive: Potency [1] | Potency [2] | Potency [3] | Potency [4] | Potency [5] | Potency [6] | Potency [7] | Potency [8] | Potency [9] | Potency [13] | Potency [12]

CC(C)COP(=O)(OCC(C)C)OCC(C)C
inactive: Potency [1] | Potency [2] | Potency [3] | Potency [4] | Potency [5] | Potency [6] | Potency [7] | Potency [13] | Potency [10] | outcome [11]

O=C(O)C(Br)CBr (stereo not drawn)
inactive: Potency [2] | Potency [3] | Potency [4] | Potency [5] | Potency [6] | Potency [7] | Potency [13] | Potency [12]
active: Potency [1] 9.94 µM

O=C1c2ccccc2C(=O)c2ccccc21
inactive: activation [1] 2.89% [at 15.8 µM] | activity change, negative = cytotoxicity [2] 3.01% [at 15.8 µM] | activity change, negative = cytotoxicity [3] 3.84% [at 19 µM] | viability change, negative = cytotoxic [4] 0.548% [at 19 µM] | activity change, negative = inhibition [5] 3.8% [at 23.6 µM] | viability change, negative = cytotoxic [6] 5.88% [at 19 µM] | activity change, negative = cytotoxicity [7] 4.8% [at 19 µM] | activity, negative = inhibition [10] 16.6% [at 19 µM] | activation [11] 5.32% [at 19 µM] | activation [12] -2.19% [at 19 µM]

CC(N)=S
inactive: Potency [1] | Potency [2] | Potency [3] | Potency [4] | Potency [5] | Potency [6] | Potency [7] | Potency [8] | Potency [9] | Potency [13] | Potency [12]

C[C@@H]1CN(C2CCC(C#N)(c3ccc(F)cc3)CC2)CC[C@]1(C(=O)O)c1ccccc1 (stereo partly drawn)
inactive: Potency [1] | Potency [2] | Potency [3] | Potency [4] | Potency [5] | Potency [6] | Potency [7] | Potency [8] | Potency [9] | Potency [13] | Potency [10] | outcome [11] | Potency [12]

CN/C(=N\[N+](=O)[O-])NCC1CCOC1 (stereo not drawn)
inactive: Potency [1] | Potency [2] | Potency [3] | Potency [4] | Potency [6] | Potency [7] | Potency [8] | Potency [9] | Potency [13] | Potency [12]

COC(=O)C(c1ccccc1)C1CCCCN1 (stereo not drawn)
inactive: Potency [1] | Potency [2] | Potency [3] | Potency [4] | Potency [5] | Potency [6] | Potency [7] | Potency [8] | Potency [9] | Potency [12]

Cc1ncc(CNC(=O)N(CCCl)N=O)c(N)n1
inactive: outcome [14] | outcome [15]

Cc1ncsc1CCCl
inactive: outcome [14] | outcome [15]

COc1cc(OC)nc(NC(=O)NS(=O)(=O)c2ncccc2OCC(F)(F)F)n1
inactive: Potency [1] | Potency [3] | Potency [4] | Potency [5] | Potency [6] | Potency [7] | Potency [8] | Potency [9] | Potency [10] | outcome [11] | Potency [12]

Cc1ccccc1CO[C@@H]1C[C@@]2(C(C)C)CC[C@]1(C)O2
inactive: Potency [1] | Potency [16] | Potency [4] | Potency [5] | Potency [6] | Potency [7] | Potency [8] | Potency [9] | Potency [13]

O=C(N[C@H]1CN2CCC1CC2)c1cc2ccoc2cn1
inactive: Potency [2] | Potency [3] | Potency [17] | Potency [16] | Potency [4] | Potency [5] | Potency [6] | Potency [7] | Potency [8] | Potency [9] | Potency [12]

NC(=O)c1cc([N+](=O)[O-])cc([N+](=O)[O-])c1
inactive: Potency [1] | Potency [3] | Potency [4] | Potency [5] | Potency [6] | Potency [7] | Potency [12]

ClC(Br)Br
inactive: Potency [2] | Potency [3] | Potency [17] | Potency [16] | Potency [4] | Potency [5] | Potency [6] | Potency [7] | Potency [8] | Potency [9] | Potency [13] | Potency [10] | outcome [11] | Potency [12]

CCOC(=O)/C=C(C)/C=C/C[C@@H](C)CCCC(C)C
inactive: Potency [1] | Potency [16] | Potency [4] | Potency [5] | Potency [6] | Potency [7] | Potency [8] | Potency [9] | Potency [13]

CCCSC(=O)Cl
inactive: Potency [2] | Potency [3] | Potency [17] | Potency [16] | Potency [4] | Potency [5] | Potency [6] | Potency [7] | Potency [8] | Potency [9] | Potency [12]

CCOP(=S)(Oc1cnc(C(C)(C)C)nc1)OC(C)C (stereo not drawn)
inactive: Potency [1] | Potency [16] | Potency [4] | Potency [5] | Potency [6] | Potency [7] | Potency [8] | Potency [13] | Potency [10] | outcome [11]

C[C@H]1CCC[C@H](O)CCCCCc2cc(O)cc(O)c2C(=O)O1
inactive: Potency [1] | Potency [3] | Potency [16] | Potency [5] | Potency [6] | Potency [8] | Potency [9] | outcome [11] | Potency [12]
active: Potency [4] 61.6 µM | Potency [10] 54.9 µM

CCC1(c2ccccc2)C(=O)N=C(O)NC1=O (stereo not drawn)
active: Potency [1] 12 µM
inactive: Potency [3] | Potency [4] | Potency [5] | Potency [6] | Potency [7] | Potency [8] | Potency [9] | Potency [13] | Potency [12]

COc1ccc(C(=O)N2CCCC2=O)cc1
inactive: Potency [1] | Potency [3] | outcome [14] | outcome [15] | Potency [4] | Potency [5] | Potency [6] | Potency [7] | Potency [8] | Potency [9] | Potency [13] | Potency [12]

CN1C(=S)CN=C(c2ccccc2)c2cc(Cl)ccc21
inactive: Potency [2] | Potency [3] | Potency [17] | Potency [16] | Potency [4] | Potency [5] | Potency [6] | Potency [7] | Potency [8] | Potency [13] | Potency [12]

CCCCc1c(C)nc(NCC)[nH]c1=O
inactive: Potency [1] | Potency [3] | Potency [4] | Potency [5] | Potency [6] | Potency [7] | Potency [8] | Potency [9] | Potency [13] | Potency [10] | outcome [11] | Potency [12]

COc1cc2c(cc1OC)[C@@]13CCN4CC5=CCO[C@H]6CC(=O)N2[C@H]1[C@H]6[C@H]5C[C@H]43
inactive: Potency [2] | Potency [3] | Potency [17] | Potency [16] | Potency [4] | Potency [5] | Potency [6] | Potency [7] | Potency [8] | Potency [9]
